{"source": "PubChem BioAssay", "key": {"[1]": {"assay": "hESC survival regulators, cell-based (AID 493140; call rule not given here;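 note: cells exposed to compounds for four days before counting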)", "details": "human embryonic stem cell survival screen; stronger effect = higher value"}, "[2]": {"assay": "kinase inhibitors against Plasmodium liver-stage infection, cell-based, known kinase inhibitor set, luminescence, hepatoma host viability (AID 624392; call rule not given here;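 note: infected cells incubated roughly two days before readout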)", "details": "Plasmodium liver stage in hepatoma cells, luciferase luminescence, concentration not given here; liver cell % of control: measured here: host liver cell viability; parasite % of control: stronger effect = lower value"}, "[3]": {"assay": "LFS_MB_1R medulloblastoma cell growth inhibition, synergistic combos for chromothripsis tumors, cisplatin or BGB combos (AID 1671452);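 note: cells exposed for 96 hours before readout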", "details": "LFS_MB_1R medulloblastoma cells, stronger effect = higher value"}, "[4]": {"assay": "CRL2098 osteosarcoma cell growth inhibition, synergistic combos for chromothripsis tumors, BGB or cisplatin IC20 combos (AID 1671454);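 note: cells exposed for 96 h before readout; 0% = vehicle DMSO and 100% = killing by high DMSO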", "details": "CRL2098 osteosarcoma cells, drug combinations, stronger effect = higher value"}, "[5]": {"assay": "HD-MB03 medulloblastoma cell growth inhibition, synergistic combos for chromothripsis tumors, BGB or cisplatin IC20 combos (AID 1671455; in the data active = inhibition above about 83%;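 note: 0% = vehicle DMSO and 100% = high DMSO as cytotoxic control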)", "details": "HD-MB03 medulloblastoma cells, stronger effect = higher value"}, "[6]": {"assay": "UWB1.289 ovarian carcinoma cell growth inhibition, synergistic combos for chromothripsis tumors, BGB or cisplatin combos (AID 1671456);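 note: cells exposed to compound for four days; 0% = vehicle DMSO and 100% = killing by high DMSO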", "details": "UWB1.289 ovarian carcinoma cells, stronger effect = higher value"}, "[7]": {"assay": "LFS_MB_2R medulloblastoma cell growth inhibition, synergistic combos for chromothripsis tumors, cisplatin combos (AID 1671457);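 note: cells exposed to compound for four days before readout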", "details": "LFS_MB_2R medulloblastoma cells, stronger effect = higher value"}, "[8]": {"assay": "UWB1.289_BRCA1 ovarian cancer growth, cell-based, BGB or cisplatin combinations (AID 1671459)", "details": "UWB1.289 BRCA1 ovarian carcinoma, drug combinations, stronger effect = higher value"}, "[9]": {"assay": "human astrocyte viability loss, single and combined drugs, cytotoxicity control for chromothriptic childhood tumor combination screen, cell-based, BGB or cisplatin IC20 combos (AID 1671460);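 note: cells exposed to compounds for 96 hours before viability readout; 0% = vehicle and 100% = killing control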", "details": "Human astrocytes, drug combinations, stronger effect = higher value"}, "[10]": {"assay": "growth inhibition of CRL1545 osteosarcoma cells, cell-based, cisplatin and BGB IC20 combos (AID 1671464);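 note: cells exposed to compound for 96 hours before readout; 0% = vehicle DMSO and 100% = high DMSO killing control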", "details": "stronger effect = higher value"}, "[11]": {"assay": "liver-stage malaria parasite growth inhibition, primary screen, cell-based, HepG2, luciferase luminescence, HepG2 viability (AID 624349; in the data active = parasite load remaining mostly below about 12%, no sharp cut-off; inactive = mostly above about 10%;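 note: 100% = mean of DMSO negative control wells on the same plate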)", "details": "P. berghei liver stage in HepG2, luciferase luminescence, concentration not given here; parasite load remaining: stronger effect = lower value; viability: measured here: HepG2 viability without parasites"}, "[12]": {"assay": "viability rescue of complex I mutant cybrids, primary screen, cell-based, galactose medium, ATP luminescence (AID 1645843;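 active = z-score of at least 1.8 in each of two replicates, scored against plate mean and spread of sample wells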;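 note: positive z means more ATP and so rescue of galactose-driven cybrid death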)", "details": "complex I mutant cybrid cells, 72 h, stronger effect = higher value"}, "[13]": {"tested_on": "Hepatitis C virus NS3 helicase", "assay": "HCV NS3 helicase inhibitors, primary screen, biochemical, fluorescence polarization, LOPAC1280 library (AID 687035; in the data active = inhibition above about 37%)", "details": "Purified HCV NS3 helicase, Cy5-dT15 ssDNA binding fluorescence polarization; stronger effect = higher value; concentration not given here"}, "[14]": {"assay": "Cy5 fluorescence quenching or enhancement artefacts, artefact control for HCV NS3 helicase inhibitor project, biochemical, LOPAC1280 (AID 687037; call rule not given here)", "details": "Cy5-DNA-NS3h complex fluorescence interference counterscreen"}, "[15]": {"details": "measured here: combination with BGB IC40, at 0.05 µM"}, "[16]": {"details": "measured here: combination with cisplatin, at 0.5 µM"}, "[17]": {"details": "measured here: combination with cisplatin, at 5 µM"}, "[18]": {"details": "measured here: combination with BGB at IC20, at 0.5 µM"}, "[19]": {"details": "measured here: combination with cisplatin at IC20, at 0.5 µM"}, "[20]": {"details": "measured here: combo with BGB at IC20, at 0.5 µM"}, "[21]": {"details": "measured here: combo with cisplatin at IC20, at 0.5 µM"}, "[22]": {"details": "measured here: inhibition with BGB combination, at 0.05 µM"}, "[23]": {"details": "measured here: inhibition with cisplatin combination, at 0.05 µM"}, "[24]": {"details": "BGB combination, concentration series, at 5 µM"}, "[25]": {"details": "cisplatin combination, concentration series, at 5 µM"}, "[26]": {"details": "measured here: combo with BGB IC20, at 0.5 µM"}, "[27]": {"details": "measured here: combo with cisplatin IC20, at 0.5 µM"}, "[28]": {"details": "measured here: with BGB IC20 combination, at 0.5 µM"}, "[29]": {"details": "measured here: with cisplatin IC20 combination, at 0.5 µM"}}, "note": "Where “and” joins values, the source holds several entries; their conditions need not be identical. Identical values can stand only once. Some compounds were tested as several samples or in several runs, with calls that do not always agree. Calls of active or inactive are those of the source. Cut-off read from the data, not from the text of the source, unless noted: active = inhibition above about 80%; inactive = the rest."}
{"smiles": "CCCCC(C)(C)[C@H](O)/C=C/[C@H]1[C@H](O)CC(=O)[C@@H]1C/C=C\\CCCC(=O)O", "values": [{"measurement": "survival", "setting": "[1]", "result": "68.2 (inactive)"}]}
{"smiles": "COc1cc2nccc(Oc3ccc(NC(=O)NC4CC4)c(Cl)c3)c2cc1C(N)=O", "values": [{"measurement": "liver cell % of control", "setting": "[2]", "result": "83.2% and 92.7% and 92.2%"}, {"measurement": "parasite % of control", "setting": "[2]", "result": "3.46% (inactive) and 6.57% (inactive) and 21.7% (inactive)"}]}
{"smiles": "Cc1[nH]c2ccccc2c1CCNCc1ccc(/C=C/C(=O)NO)cc1", "values": [{"measurement": "inhibition", "setting": "[3]; at 0.5 µM", "result": "93.3% (active) and 50.3% (inactive)"}, {"measurement": "inhibition", "setting": "[3]; [15]", "result": "50.6% and -33.1%"}, {"measurement": "inhibition", "setting": "[3]; [16]", "result": "94.8% and 59%"}, {"measurement": "inhibition", "setting": "[3]; [17]", "result": "101% and 94.7%"}, {"measurement": "inhibition", "setting": "[4]; at 0.5 µM", "result": "96% (active) and 13.2% (inactive)"}, {"measurement": "inhibition", "setting": "[4]; [18]", "result": "95% and 15.5%"}, {"measurement": "inhibition", "setting": "[4]; [19]", "result": "96.9% and -1.5%"}, {"measurement": "inhibition", "setting": "[5]; at 0.5 µM", "result": "99.9% (active) and 93.8% (active)"}, {"measurement": "inhibition", "setting": "[5]; [20]", "result": "99.8% and 96.6%"}, {"measurement": "inhibition", "setting": "[5]; [21]", "result": "99.9% and 99.7%"}, {"measurement": "inhibition", "setting": "[6]; at 0.5 µM", "result": "82.2% (active) and 51.9% (inactive)"}, {"measurement": "inhibition", "setting": "[6]; [22]", "result": "27.3% and -1.85%"}, {"measurement": "inhibition", "setting": "[6]; [23]", "result": "42.8% and 21.6%"}, {"measurement": "inhibition", "setting": "[7]; at 0.5 µM", "result": "91.3% (active) and 29.2% (inactive)"}, {"measurement": "inhibition", "setting": "[7]; [16]", "result": "101% and 47.2%"}, {"measurement": "inhibition", "setting": "[7]; [17]", "result": "109% and 98.7%"}, {"measurement": "inhibition", "setting": "[8]; [24]", "result": "121% and 109%"}, {"measurement": "inhibition", "setting": "[8]; at 0.5 µM", "result": "90.3% (active) and 56.4% (inactive)"}, {"measurement": "inhibition", "setting": "[8]; [25]", "result": "127% and 128%"}, {"measurement": "inhibition", "setting": "[9]; at 0.5 µM", "result": "101% (active) and 33.3% (inactive)"}, {"measurement": "inhibition", "setting": "[9]; [26]", "result": "102% and 30.8%"}, {"measurement": "inhibition", "setting": "[9]; [27]", "result": "99.8% and 22.1%"}, {"measurement": "inhibition", "setting": "[10]; at 0.5 µM", "result": "96.5% (active) and 85.3% (active)"}, {"measurement": "inhibition", "setting": "[10]; [28]", "result": "95.5% and 73.9%"}, {"measurement": "inhibition", "setting": "[10]; [29]", "result": "96.9% and 90.9%"}, {"measurement": "inhibition", "setting": "[10]; single agent, at 0.05 µM", "result": "93.3% and 52.8%"}, {"measurement": "inhibition", "setting": "[10]; single agent, at 5 µM", "result": "98.9% and 97.5%"}]}
{"smiles": "CC(C)=CC[C@@H](O)C1=CC(=O)c2c(O)ccc(O)c2C1=O", "values": [{"measurement": "parasite load remaining", "setting": "[11]", "result": "4.44% (active)"}, {"measurement": "viability", "setting": "[11]", "result": 99.5, "unit": "%"}, {"measurement": "z-score", "setting": "[12]", "result": "-2.24 (inactive)"}]}
{"smiles": "O=C1NC(=O)/C(=C/c2ccc3c(c2)OC(F)(F)O3)S1", "values": [{"measurement": "parasite load remaining", "setting": "[11]", "result": "45.5% (inactive)"}, {"measurement": "viability", "setting": "[11]", "result": 93.8, "unit": "%"}, {"measurement": "inhibition", "setting": "[13]", "result": "-5% (inactive)"}, {"measurement": "fluorescence ratio (interference)", "setting": "[14]", "result": "1 (inactive)"}, {"measurement": "z-score", "setting": "[12]", "result": "-0.34 (inactive)"}]}
{"smiles": "O=C(O)[C@H](Cc1c[nH]c2ccccc12)N1C(=O)c2ccccc2C1=O", "values": [{"measurement": "inhibition", "setting": "[3]; at 0.5 µM", "result": "-21% (inactive)"}, {"measurement": "inhibition", "setting": "[3]; [15]", "result": -49.9, "unit": "%"}, {"measurement": "inhibition", "setting": "[3]; [16]", "result": -9.64, "unit": "%"}, {"measurement": "inhibition", "setting": "[3]; [17]", "result": -81.2, "unit": "%"}, {"measurement": "inhibition", "setting": "[4]; at 0.5 µM", "result": "-82% (inactive)"}, {"measurement": "inhibition", "setting": "[4]; [18]", "result": -46.6, "unit": "%"}, {"measurement": "inhibition", "setting": "[4]; [19]", "result": -131, "unit": "%"}, {"measurement": "inhibition", "setting": "[5]; at 0.5 µM", "result": "-20.5% (inactive)"}, {"measurement": "inhibition", "setting": "[5]; [20]", "result": -26.8, "unit": "%"}, {"measurement": "inhibition", "setting": "[5]; [21]", "result": -27.1, "unit": "%"}, {"measurement": "inhibition", "setting": "[6]; at 0.5 µM", "result": "-10.8% (inactive)"}, {"measurement": "inhibition", "setting": "[6]; [22]", "result": -20.2, "unit": "%"}, {"measurement": "inhibition", "setting": "[6]; [23]", "result": -43.5, "unit": "%"}, {"measurement": "inhibition", "setting": "[7]; at 0.5 µM", "result": "-17.3% (inactive)"}, {"measurement": "inhibition", "setting": "[7]; [16]", "result": -13, "unit": "%"}, {"measurement": "inhibition", "setting": "[7]; [17]", "result": -8.45, "unit": "%"}, {"measurement": "inhibition", "setting": "[8]; [24]", "result": -11.5, "unit": "%"}, {"measurement": "inhibition", "setting": "[8]; at 0.5 µM", "result": "-15.7% (inactive)"}, {"measurement": "inhibition", "setting": "[8]; [25]", "result": -28.9, "unit": "%"}, {"measurement": "inhibition", "setting": "[9]; at 0.5 µM", "result": "-2.94% (inactive)"}, {"measurement": "inhibition", "setting": "[9]; [26]", "result": -8.01, "unit": "%"}, {"measurement": "inhibition", "setting": "[9]; [27]", "result": 4.01, "unit": "%"}, {"measurement": "inhibition", "setting": "[10]; at 0.5 µM", "result": "-39.1% (inactive)"}, {"measurement": "inhibition", "setting": "[10]; [28]", "result": -34.3, "unit": "%"}, {"measurement": "inhibition", "setting": "[10]; [29]", "result": -43.9, "unit": "%"}, {"measurement": "inhibition", "setting": "[10]; single agent, at 0.05 µM", "result": -29.1, "unit": "%"}, {"measurement": "inhibition", "setting": "[10]; single agent, at 5 µM", "result": -40.2, "unit": "%"}]}
{"smiles": "O=C(O)c1ccc2c(c1)nc(Nc1cccc(Cl)c1)c1ccncc12", "values": [{"measurement": "liver cell % of control", "setting": "[2]", "result": "84.7% and 84.9% and 89.8%"}, {"measurement": "parasite % of control", "setting": "[2]", "result": "247% (inactive) and 142% (inactive) and 94.6% (inactive)"}]}
